# T1: NR1D2 386-579 Hormone_recep (domain begin residue: 386, domain end residue: 579), Q14995
# T1 chain: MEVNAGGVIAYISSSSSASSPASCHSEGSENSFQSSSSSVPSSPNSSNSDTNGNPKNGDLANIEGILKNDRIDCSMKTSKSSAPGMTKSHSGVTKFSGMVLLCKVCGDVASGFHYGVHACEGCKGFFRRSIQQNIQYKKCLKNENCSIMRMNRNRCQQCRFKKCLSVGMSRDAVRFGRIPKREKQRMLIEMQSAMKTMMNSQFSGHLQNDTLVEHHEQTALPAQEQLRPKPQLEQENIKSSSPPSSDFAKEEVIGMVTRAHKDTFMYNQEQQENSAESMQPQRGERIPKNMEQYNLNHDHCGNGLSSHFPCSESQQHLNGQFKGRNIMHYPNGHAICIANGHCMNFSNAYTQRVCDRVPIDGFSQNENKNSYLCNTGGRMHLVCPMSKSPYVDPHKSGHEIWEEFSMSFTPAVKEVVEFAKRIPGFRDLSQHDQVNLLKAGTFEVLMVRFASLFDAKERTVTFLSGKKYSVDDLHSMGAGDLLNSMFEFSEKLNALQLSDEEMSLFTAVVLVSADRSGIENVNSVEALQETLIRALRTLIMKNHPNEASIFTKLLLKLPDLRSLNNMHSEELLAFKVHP
# T2: NR1H3 204-447 Hormone_recep (domain begin residue: 204, domain end residue: 447), Q13133
# T2 chain: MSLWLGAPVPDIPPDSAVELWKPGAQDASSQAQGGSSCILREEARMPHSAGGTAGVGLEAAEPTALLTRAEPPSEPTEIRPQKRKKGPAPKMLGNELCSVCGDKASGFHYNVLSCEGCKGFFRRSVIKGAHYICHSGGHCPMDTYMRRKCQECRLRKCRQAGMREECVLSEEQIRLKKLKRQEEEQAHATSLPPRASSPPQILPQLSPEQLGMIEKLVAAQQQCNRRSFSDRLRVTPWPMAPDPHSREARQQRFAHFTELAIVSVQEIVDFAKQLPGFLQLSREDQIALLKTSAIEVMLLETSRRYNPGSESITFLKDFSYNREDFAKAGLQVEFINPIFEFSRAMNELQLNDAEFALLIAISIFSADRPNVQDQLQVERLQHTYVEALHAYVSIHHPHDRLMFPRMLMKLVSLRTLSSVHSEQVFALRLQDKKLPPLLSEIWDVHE
# T3: SND1 650-910 TUDOR+SNase (domain begin residue: 650, domain end residue: 910), Q7KZF4
# T3 chain: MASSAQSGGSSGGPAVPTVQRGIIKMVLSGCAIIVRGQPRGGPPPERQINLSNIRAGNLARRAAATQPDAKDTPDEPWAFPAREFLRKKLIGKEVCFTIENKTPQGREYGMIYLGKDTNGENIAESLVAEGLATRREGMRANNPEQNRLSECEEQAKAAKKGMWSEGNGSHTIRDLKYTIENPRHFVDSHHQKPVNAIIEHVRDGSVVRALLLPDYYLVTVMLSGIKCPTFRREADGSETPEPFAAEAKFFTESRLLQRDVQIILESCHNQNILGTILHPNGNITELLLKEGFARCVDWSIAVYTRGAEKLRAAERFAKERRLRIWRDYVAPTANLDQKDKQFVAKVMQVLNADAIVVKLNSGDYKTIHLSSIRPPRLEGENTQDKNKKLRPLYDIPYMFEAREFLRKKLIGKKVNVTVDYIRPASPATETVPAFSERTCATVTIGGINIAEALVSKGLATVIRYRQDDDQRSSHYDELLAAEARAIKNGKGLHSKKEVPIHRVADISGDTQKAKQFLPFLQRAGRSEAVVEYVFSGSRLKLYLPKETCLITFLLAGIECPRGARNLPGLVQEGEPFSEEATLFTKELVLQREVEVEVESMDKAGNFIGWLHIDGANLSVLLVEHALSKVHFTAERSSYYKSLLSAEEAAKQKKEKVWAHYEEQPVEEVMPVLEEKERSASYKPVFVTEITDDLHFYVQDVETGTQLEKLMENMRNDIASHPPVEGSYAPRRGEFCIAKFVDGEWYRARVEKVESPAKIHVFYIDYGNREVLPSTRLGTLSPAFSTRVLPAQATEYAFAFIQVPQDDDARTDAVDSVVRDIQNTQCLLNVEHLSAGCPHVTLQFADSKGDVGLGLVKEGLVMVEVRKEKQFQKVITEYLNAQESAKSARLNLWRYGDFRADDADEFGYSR
# T4: MDM4 26-106 SWIB (domain begin residue: 26, domain end residue: 106), O15151
# T4 chain: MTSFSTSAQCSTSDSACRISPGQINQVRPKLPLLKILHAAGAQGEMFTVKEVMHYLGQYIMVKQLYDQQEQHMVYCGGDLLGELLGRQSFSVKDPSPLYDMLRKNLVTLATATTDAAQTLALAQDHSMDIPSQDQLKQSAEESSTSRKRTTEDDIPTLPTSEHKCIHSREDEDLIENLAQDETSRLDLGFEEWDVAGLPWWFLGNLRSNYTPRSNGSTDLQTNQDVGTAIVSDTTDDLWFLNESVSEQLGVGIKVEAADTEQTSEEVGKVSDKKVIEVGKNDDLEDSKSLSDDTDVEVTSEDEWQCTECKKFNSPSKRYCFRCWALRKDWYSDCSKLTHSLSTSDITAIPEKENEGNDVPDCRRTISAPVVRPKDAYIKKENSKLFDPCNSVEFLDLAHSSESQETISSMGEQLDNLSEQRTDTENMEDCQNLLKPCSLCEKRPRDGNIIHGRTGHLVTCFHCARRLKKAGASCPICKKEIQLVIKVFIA
# T5: NR1H2 203-460 Hormone_recep (domain begin residue: 203, domain end residue: 460), P55055
# T5 chain: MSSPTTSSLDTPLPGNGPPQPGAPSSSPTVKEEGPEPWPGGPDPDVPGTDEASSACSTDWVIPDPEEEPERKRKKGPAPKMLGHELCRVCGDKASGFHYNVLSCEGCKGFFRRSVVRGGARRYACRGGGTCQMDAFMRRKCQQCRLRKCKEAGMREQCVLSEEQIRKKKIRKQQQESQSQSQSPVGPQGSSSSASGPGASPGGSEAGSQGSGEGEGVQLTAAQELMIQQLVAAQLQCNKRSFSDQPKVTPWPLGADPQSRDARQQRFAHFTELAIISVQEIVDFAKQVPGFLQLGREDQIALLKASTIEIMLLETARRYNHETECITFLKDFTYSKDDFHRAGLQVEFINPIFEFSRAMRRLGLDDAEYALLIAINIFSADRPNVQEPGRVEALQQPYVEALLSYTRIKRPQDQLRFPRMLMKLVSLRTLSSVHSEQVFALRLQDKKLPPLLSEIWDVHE
# T6: NFKBIA 70-282 EF-hand_6 (domain begin residue: 70, domain end residue: 282), P25963
# T6 chain: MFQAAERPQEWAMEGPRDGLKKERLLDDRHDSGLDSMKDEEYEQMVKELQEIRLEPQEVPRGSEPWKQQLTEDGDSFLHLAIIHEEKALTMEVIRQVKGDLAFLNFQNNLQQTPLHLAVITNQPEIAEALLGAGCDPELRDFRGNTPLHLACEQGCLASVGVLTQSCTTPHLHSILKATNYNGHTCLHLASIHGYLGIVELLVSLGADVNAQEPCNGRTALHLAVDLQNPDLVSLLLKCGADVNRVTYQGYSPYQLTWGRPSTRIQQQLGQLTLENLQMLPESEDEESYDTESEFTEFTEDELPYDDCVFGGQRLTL
# T7: NUP98 730-880 Nucleoporin2 (domain begin residue: 730, domain end residue: 880), P52948
# T7 chain: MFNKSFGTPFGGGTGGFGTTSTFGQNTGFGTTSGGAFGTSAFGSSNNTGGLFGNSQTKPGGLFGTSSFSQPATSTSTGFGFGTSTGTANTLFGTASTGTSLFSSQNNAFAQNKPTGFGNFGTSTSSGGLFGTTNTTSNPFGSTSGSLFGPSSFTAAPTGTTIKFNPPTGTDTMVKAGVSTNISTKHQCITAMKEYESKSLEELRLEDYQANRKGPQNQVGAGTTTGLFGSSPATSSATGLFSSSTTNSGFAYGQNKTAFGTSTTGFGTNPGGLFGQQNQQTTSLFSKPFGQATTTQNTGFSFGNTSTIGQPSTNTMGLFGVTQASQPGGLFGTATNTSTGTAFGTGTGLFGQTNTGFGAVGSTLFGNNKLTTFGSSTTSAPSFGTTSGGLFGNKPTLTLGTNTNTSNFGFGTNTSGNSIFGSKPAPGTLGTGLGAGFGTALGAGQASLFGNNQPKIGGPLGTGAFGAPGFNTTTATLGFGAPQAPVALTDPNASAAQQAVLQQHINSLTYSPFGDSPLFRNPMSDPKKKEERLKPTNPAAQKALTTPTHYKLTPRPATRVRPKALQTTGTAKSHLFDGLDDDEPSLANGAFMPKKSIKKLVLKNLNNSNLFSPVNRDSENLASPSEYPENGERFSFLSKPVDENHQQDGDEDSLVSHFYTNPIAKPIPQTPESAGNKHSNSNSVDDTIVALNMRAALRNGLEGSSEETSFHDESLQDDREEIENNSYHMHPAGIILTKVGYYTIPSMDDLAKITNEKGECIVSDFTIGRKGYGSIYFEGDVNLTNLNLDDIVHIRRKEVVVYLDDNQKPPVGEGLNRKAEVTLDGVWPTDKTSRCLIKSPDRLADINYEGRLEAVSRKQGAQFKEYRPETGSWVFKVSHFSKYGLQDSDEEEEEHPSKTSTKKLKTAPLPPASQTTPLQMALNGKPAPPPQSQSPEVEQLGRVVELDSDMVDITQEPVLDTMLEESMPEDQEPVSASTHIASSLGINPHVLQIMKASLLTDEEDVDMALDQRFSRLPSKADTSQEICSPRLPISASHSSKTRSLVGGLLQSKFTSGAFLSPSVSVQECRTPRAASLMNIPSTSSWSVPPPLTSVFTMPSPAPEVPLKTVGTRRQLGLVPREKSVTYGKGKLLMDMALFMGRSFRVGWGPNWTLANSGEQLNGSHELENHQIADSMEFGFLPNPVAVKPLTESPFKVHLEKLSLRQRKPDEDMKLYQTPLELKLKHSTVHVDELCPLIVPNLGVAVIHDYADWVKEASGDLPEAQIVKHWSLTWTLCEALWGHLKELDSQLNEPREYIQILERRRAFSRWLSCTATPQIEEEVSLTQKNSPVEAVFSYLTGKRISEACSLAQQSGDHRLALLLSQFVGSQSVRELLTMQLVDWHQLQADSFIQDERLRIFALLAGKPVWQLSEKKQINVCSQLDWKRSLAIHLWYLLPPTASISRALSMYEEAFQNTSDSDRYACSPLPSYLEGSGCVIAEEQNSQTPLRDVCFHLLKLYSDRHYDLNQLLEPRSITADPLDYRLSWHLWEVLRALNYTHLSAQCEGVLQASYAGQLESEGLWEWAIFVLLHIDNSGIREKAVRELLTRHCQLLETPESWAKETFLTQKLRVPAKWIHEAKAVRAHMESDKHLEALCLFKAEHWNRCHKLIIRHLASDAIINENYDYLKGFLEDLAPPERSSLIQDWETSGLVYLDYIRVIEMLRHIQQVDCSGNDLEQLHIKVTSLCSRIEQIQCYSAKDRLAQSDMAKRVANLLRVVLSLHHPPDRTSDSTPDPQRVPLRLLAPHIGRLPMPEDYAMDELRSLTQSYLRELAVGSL
# Key:
# Test in all cases: phage ELISA signal ratio (GST-PRM binding over GST background); higher = stronger binding of peptide-phage to the PRM
# [1] = molecular target: T1, NR1D2 386-579 Hormone_recep (domain …
# Outline: (§1)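 An M13 phage library with randomized hexadecapeptides on the gene-8 major coat protein, each peptide lacking cysteine and flanked by glycine, was selected for five rounds against human peptide recognition domains fused to the C-terminus of glutathione S-transferase (GST) and expressed in 96-well plates. Approximately 48 clones from rounds 4 and 5 went to phage ELISA. The reported value is the ELISA signal on the GST-domain fusion over the signal on GST alone, and positive clones were sequenced.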
# [2] = molecular target: T2, NR1H3 204-447 Hormone_recep (domain …
# Outline: as §1
# [3] = molecular target: MAD2L1 2-205 HORMA (domain begin residue: 2, domain end residue: 205), Q13257
# Outline: as §1
# [4] = molecular target: MSH6 89-203 PWWP (domain begin residue: 89, domain end residue: 203), P52701
# Outline: as §1
# [5] = molecular target: T3, SND1 650-910 TUDOR+SNase (domain begin …
# Outline: as §1
# [6] = molecular target: T4, MDM4 26-106 SWIB (domain begin residue: …
# Outline: as §1
# [7] = molecular target: T5, NR1H2 203-460 Hormone_recep (domain …
# Outline: as §1
# [8] = molecular target: T6, NFKBIA 70-282 EF-hand_6 (domain begin …
# Outline: as §1
# [9] = molecular target: T7, NUP98 730-880 Nucleoporin2 (domain …
# Outline: as §1
# Chain of MAD2L1 2-205 HORMA (domain begin residue: 2, domain end residue: 205), Q13257 (Q13257 whole entry): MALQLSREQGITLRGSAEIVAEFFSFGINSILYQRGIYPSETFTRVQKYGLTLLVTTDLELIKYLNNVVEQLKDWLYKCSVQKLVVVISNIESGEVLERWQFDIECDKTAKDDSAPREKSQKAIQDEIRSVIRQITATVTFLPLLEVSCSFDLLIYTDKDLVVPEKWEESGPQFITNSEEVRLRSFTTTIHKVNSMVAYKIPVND
# Chain of MSH6 89-203 PWWP (domain begin residue: 89, domain end residue: 203), P52701 (P52701 whole entry): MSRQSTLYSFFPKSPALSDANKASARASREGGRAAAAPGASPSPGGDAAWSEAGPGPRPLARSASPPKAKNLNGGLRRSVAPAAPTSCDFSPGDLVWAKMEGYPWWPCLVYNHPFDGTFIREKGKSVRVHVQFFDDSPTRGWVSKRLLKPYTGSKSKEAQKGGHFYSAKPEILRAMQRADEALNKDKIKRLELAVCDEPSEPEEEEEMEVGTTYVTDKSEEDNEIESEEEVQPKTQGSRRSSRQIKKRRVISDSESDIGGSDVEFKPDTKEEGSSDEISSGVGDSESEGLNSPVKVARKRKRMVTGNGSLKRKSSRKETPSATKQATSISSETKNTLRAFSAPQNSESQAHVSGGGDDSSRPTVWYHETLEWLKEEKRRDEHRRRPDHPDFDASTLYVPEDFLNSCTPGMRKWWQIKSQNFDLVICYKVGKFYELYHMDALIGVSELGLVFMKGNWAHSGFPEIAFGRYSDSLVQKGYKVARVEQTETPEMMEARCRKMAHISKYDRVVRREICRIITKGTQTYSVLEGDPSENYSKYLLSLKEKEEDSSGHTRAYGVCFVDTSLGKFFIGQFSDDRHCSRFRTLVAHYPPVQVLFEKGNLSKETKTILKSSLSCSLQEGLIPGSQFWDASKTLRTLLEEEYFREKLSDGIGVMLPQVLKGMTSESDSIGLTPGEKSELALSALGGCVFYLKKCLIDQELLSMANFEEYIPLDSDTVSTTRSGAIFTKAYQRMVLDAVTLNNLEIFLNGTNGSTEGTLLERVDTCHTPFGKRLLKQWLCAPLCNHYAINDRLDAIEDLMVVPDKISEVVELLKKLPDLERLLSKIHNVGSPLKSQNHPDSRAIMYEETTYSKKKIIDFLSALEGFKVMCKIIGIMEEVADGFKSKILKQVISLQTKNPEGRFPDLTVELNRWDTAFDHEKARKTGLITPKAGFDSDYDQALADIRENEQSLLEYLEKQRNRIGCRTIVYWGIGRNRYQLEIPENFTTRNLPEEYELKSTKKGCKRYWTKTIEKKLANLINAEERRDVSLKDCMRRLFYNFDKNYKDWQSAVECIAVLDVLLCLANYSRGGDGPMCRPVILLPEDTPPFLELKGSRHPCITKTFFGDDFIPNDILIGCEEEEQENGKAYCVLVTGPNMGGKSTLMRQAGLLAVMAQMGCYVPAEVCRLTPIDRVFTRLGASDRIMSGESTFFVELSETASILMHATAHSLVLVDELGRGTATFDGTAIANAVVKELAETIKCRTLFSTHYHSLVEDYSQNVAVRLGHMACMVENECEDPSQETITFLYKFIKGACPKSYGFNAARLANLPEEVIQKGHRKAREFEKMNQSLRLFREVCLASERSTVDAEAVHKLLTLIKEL
binder,measurement,setting,value
ENLTALIMAFFSETIQ,phage ELISA signal ratio,[1],9.19
QDEDVWWAWMMGLGME,phage ELISA signal ratio,[2],8.99
YSIWMMEPPKVAPKAE,phage ELISA signal ratio,[3],15
MWWYDGEMEKMIMETL,phage ELISA signal ratio,[4],4.31
same,phage ELISA signal ratio,[5],7.5
EYYPEWDFLWRHMQEP,phage ELISA signal ratio,[2],8.56
DFAWWWSQMLEAEVNF,phage ELISA signal ratio,[6],12.3
AFWTHWQKLIPPEFQA,phage ELISA signal ratio,[6],26.1
PQTGHWIKFPKPWLEN,phage ELISA signal ratio,[3],15.5
MVEQQVFWYLWMELMN,phage ELISA signal ratio,[6],19.4
GWFHIAPPPKQAEYTE,phage ELISA signal ratio,[3],12.8
ESLWIIPSNAYWEQVM,phage ELISA signal ratio,[7],17.3
DHWWVWGWEAEEYIMP,phage ELISA signal ratio,[7],13.9
SWLRFKAEPPQHIAQL,phage ELISA signal ratio,[3],9
MPYAQMQFMDYWQELA,phage ELISA signal ratio,[6],21.3
KDFSMWWVELKEVEVS,phage ELISA signal ratio,[6],17.4
GEDPPPYSPLTSPDSG,phage ELISA signal ratio,[8],4.18
YDFSQYWDAIPEQFIV,phage ELISA signal ratio,[6],18.1
TFSESWATLTSTSEWM,phage ELISA signal ratio,[6],20.4
DQPPPSYSVLTPDVAL,phage ELISA signal ratio,[8],13.8
YWEHSNELDYWVEFIA,phage ELISA signal ratio,[8],5.67
same,phage ELISA signal ratio,[9],16.9
VEHEFLWHWGQIDFMM,phage ELISA signal ratio,[6],16
DREQSGWFILRAPVYQ,phage ELISA signal ratio,[3],18.9
WFGMEPEEQSMEWQKW,phage ELISA signal ratio,[8],6.64
EWFTDHNGADVWLELP,phage ELISA signal ratio,[8],4.99
PMWDSVWDHLLTEPPE,phage ELISA signal ratio,[4],5.84
MPLFMDLWQDMMPTNY,phage ELISA signal ratio,[6],17.9
IEFMDYWDSLDWMQKV,phage ELISA signal ratio,[6],14.7
QPLPPPPPPSSIPAPA,phage ELISA signal ratio,[8],5.2

# — the supplement of paper PMC7724964
